Experimental findings from PubChem BioAssay (NCI) are described below.

Compounds without any hit were thinned out: in the full panel of roughly 79,000, 15% have a hit. A number with no mark means an inactive call. Active and inactive are the calls of the source. Rule as the data show it: active = growth inhibition above about 70%; inactive = the rest.

A short description of assay [1]: NCI Yeast Anticancer Drug Screen. Data for the rad50 strain (AID 155).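 Also: 0% = growth of vehicle-only cultures of the same strain.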 Particulars: S. cerevisiae rad50 strain growth inhibition; at 50.0 µM; stronger effect = higher value. Put shortly: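 Relative growth inhibition (compound vs vehicle) was measured in yeast with a defined repair-gene alteration.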
A short description of assay [2]: NCI Yeast Anticancer Drug Screen. Data for the mec2-1 strain (AID 157). To be noted: S. cerevisiae mec2-1 strain, at 50.0 µM, stronger effect = higher value. In short, it runs like this:
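Readout is yeast growth inhibition, normalised to vehicle-treated controls, in the mec2-1 strain exposed to compound.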

The nature of assay [3]: NCI Yeast Anticancer Drug Screen. Data for the sgs1 mgt1 strain (AID 161).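 Also: 0% = growth of cultures given vehicle only.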 To be noted: S. cerevisiae sgs1 mgt1 strain, at 50.0 µM, stronger effect = higher value. Put shortly:
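Percent growth inhibition was derived by comparing compound-exposed mutant yeast with vehicle-exposed cultures. The strain carries alterations in DNA damage repair.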

Assay [4] in a line: NCI Yeast Anticancer Drug Screen. Data for the cln2 rad14 strain (AID 165).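 Also: 0% = growth equal to vehicle treated cultures.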 To be noted: S. cerevisiae cln2 rad14 strain, at 50.0 µM, stronger effect = higher value. Put shortly: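 Relative to vehicle controls, growth inhibition of compound-treated cln2 rad14 yeast was recorded.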
Assay [5] is described as follows: NCI Yeast Anticancer Drug Screen. Data for the bub3 strain (AID 167). Particulars: S. cerevisiae bub3 mutant strain, at 50.0 µM, stronger effect = higher value. Put shortly: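 Screening used yeast with an engineered genetic alteration affecting cell cycle control. Compound-exposed cultures were compared with vehicle cultures, and reduced growth was taken as inhibition.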

Assay [6] is described as follows: NCI Yeast Anticancer Drug Screen. Data for the mlh1 rad18 strain (AID 175). To be noted: S. cerevisiae mlh1 rad18 strain growth inhibition; at 50.0 µM; stronger effect = higher value. Put shortly: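 Test agents were incubated with a yeast strain of defined genotype (DNA damage repair defect). Inhibition of growth was derived by comparison with vehicle-exposed cultures.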

With `O=c1[nH]cnc2c1nnn2CCCCCCCCCCCCn1nnc2c(=O)[nH]cnc21`, the growth inhibition is -5.9% in assay [1]; -10.2% in assay [2]; 4.5% in assay [3]; -4.2% in assay [4]; 12.7% in assay [5]; 24.8% in assay [6].

Take `OCCN(CO)CCO`: the growth inhibition in assay [1] was -23.8%; in assay [2], 6.35%; in assay [3] it was -0.25%; in assay [4], -2.6%; in assay [5], 2.6%; in assay [6], -25.2%.

For the compound `O=C1C=C(Nc2ccc3ccccc3c2[N+](=O)[O-])c2ccccc2C1=O`, the growth inhibition in assay [1] was 27.2%; in assay [2] it was 17.4%; in assay [3], 8.05%; in assay [4], -16.4%; in assay [5], 23.2%; in assay [6], 7.1%.

As to `CC(C)(CCN(CC(=O)O)CC(=O)O)[N+](=O)[O-]`, the growth inhibition in assay [1] was -16.1%; in assay [2] it was -3.1%; in assay [3], 3.65%; in assay [4], -69.8%; in assay [5], 6.05%; in assay [6], -21.5%.

For `CC(c1ccccc1)C(C)(C#N)c1ccccc1` (stereo not given), the growth inhibition in assay [1] was 2.8%; in assay [2], 23.1%; in assay [3], 15.8%; in assay [4], 33.5%; in assay [5] it was 10.5%; in assay [6], 40.4%.

In the case of `CN(C)CCCC1(O)c2ccccc2Sc2cc(Cl)ccc21` (stereo not given), the growth inhibition was 12.9% in assay [1]; 12.9% in assay [2]; 17.9% in assay [3]; 18.6% in assay [4]; 12.7% in assay [5]; 25.9% in assay [6].

For the compound `CC1=C(C(=O)NC(C)(C)C)CC(C(=O)NC(C)(C)C)C(C)N1` (stereo not given), the growth inhibition was -21.4% in assay [1]; -25.8% in assay [2]; -17.6% in assay [3]; 2.45% in assay [4]; -3.2% in assay [5]; -18.2% in assay [6].

As to `O=C(O)c1ccccc1C(=O)OC1CC2CCC1C2` (stereo not given), the growth inhibition in assay [1] is -26.2%; in assay [2], -22.6%; in assay [3], -10.4%; in assay [4], 24.2%; in assay [5], 12.6%; in assay [6], 1.6%.

As for `CC(C)(C)c1ccc(P(=O)(O)C(C)(C)C)cc1`, the growth inhibition was -9.5% in assay [1]; 5.9% in assay [2]; -15.5% in assay [3]; 35% in assay [4]; 4.15% in assay [5]; 6.95% in assay [6].

Consider `COc1ccc(-n2cnc3[nH]ncc3c2=O)cc1`, for which the growth inhibition is 1.7% in assay [1]; 0.75% in assay [2]; 0.05% in assay [3]; -0.85% in assay [4]; 12.3% in assay [5]; -2.95% in assay [6].

In the case of `O=S(=O)(c1ccccc1)c1ccc(O)cc1`, the growth inhibition was -20.8% in assay [1]; -23.8% in assay [2]; -16.9% in assay [3]; -29.8% in assay [4]; -8.35% in assay [5]; -15.7% in assay [6].

`CC(O)c1cc2c(s1)C(=O)c1sccc1C2=O` (stereo not given): the growth inhibition in assay [1] was 90.6% (active); in assay [2], 93.5% (active); in assay [3], 92% (active); in assay [4], 91.2% (active); in assay [5] it was 91.9% (active); in assay [6] it was 91.2% (active).

With `COC(=O)C1C2C=CC(CC2)C1C(=O)OC` (stereo not given), the growth inhibition in assay [1] was 1.9%; in assay [2] it was 5.65%; in assay [3], -0.3%; in assay [4], -22.1%; in assay [5] it was -10.8%; in assay [6] it was 7.95%.

In the case of `Cc1ccc(C(=O)Nc2ccc(CP(=O)(O)O)cc2)cc1NC(=O)c1cccc(N)c1`, the growth inhibition in assay [1] was -27.2%; in assay [2], -14.7%; in assay [3] it was -20.4%; in assay [4], 0.9%; in assay [5], -9%; in assay [6], 4.15%.

For the compound `C[C@]12CCC(=O)CC1CCCC2=O` (stereo not given in full), the growth inhibition in assay [1] was 9.9%; in assay [2], -10.8%; in assay [3] it was 6.4%; in assay [4], 24.1%; in assay [5] it was -6.7%; in assay [6] it was 19.8%.

Take `COc1cc(N=Nc2c[nH]c3ccccc23)c(OC)cc1N=Nc1ccc([N+](=O)[O-])cc1`: the growth inhibition was 26.3% in assay [1]; 16.8% in assay [2]; 0.6% in assay [3]; -22% in assay [4]; 13.7% in assay [5]; 34.8% in assay [6].

As to `O=c1sc2ncccc2n1-c1ccc([N+](=O)[O-])cn1`, the growth inhibition in assay [1] is -3.4%; in assay [2] it was 10.4%; in assay [3] it was 3.15%; in assay [4] it was -18.4%; in assay [5], 11.9%; in assay [6] it was -6.55%.

In the case of `O=[N+]([O-])c1ccc(S(=O)(=O)N(CCCBr)c2ccccc2)cc1`, the growth inhibition in assay [1] is 48.4%; in assay [2], 42.6%; in assay [3] it was 72.7% (active); in assay [4], 24.6%; in assay [5], 44.5%; in assay [6], 74.3% (active).

Turning to `O=C(Nc1cccc2ccccc12)OC1CCCC1`, the growth inhibition was 1.2% in assay [1]; -12.4% in assay [2]; -14.4% in assay [3]; -53.7% in assay [4]; 6.35% in assay [5]; -28.6% in assay [6].

In the case of `COc1ccc(N=Nc2c(C)c(C#N)c(=S)n(C3OC(CO)C(O)C(O)C3O)c2C)cc1` (stereo not given), the growth inhibition in assay [1] was 16.1%; in assay [2], 14.1%; in assay [3], 46.6%; in assay [4] it was 7.9%; in assay [5] it was 28.1%; in assay [6], 21.7%.
